Records with an inconclusive call do not appear. The source made the active and inactive calls. The call rests on the fitted dose curve; in most records, active means well fitted cell-killing curve with a large enough effect in the repeat runs; inconclusive means weak or mixed curves, or effect the other way; inactive means flat fitted curve, though single readings scatter.
Assay: cAMP Responsive Elements (CRE) small molecule agonists, cell-based qHTS assay: qHTS cell viability counter screen (AID 2060914); further: nearly all actives have a fitted effect of over 50% in size
Settings: CRE-bla HEK293T viability, CellTiter-Glo luminescence, 5 h; series mostly up to 92.4 µM; activity change, negative = cytotoxicity: at the top concentration
Summary of the method: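 Cells are seeded and incubated 18 h, treated with compounds in DMSO for 3 h, read for the bla reporter, then given CellTiter-Glo; luminescence is measured after 30 min at room temperature.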
On the % scale 0 is the no-effect control and ±100 the full control effect.

Compound	activity change, negative = cytotoxicity	Potency
CCC(C)n1ncn(-c2ccc(N3CCN(c4ccc(OC[C@H]5CO[C@](Cn6cncn6)(c6ccc(Cl)cc6Cl)O5)cc4)CC3)cc2)c1=O (stereo partly drawn)	3.01% [at 42.5 µM] (inactive)	
CC(=O)CC(N)=O	-8.36% (inactive)	
CC1CCN(CCCC(=O)c2ccc(F)cc2)CC1	8.64% [at 42.5 µM] (inactive)	
CCCC1C(CC)=CC(CC)=CN1c1ccccc1 (stereo not drawn)	-21.2% (inactive)	
COc1cc(CNC(=O)CCCC/C=C/C(C)C)ccc1O	-3.16% (inactive)	
COc1c(N2C[C@@H]3CCCN[C@@H]3C2)c(F)cc2c(=O)c(C(=O)O)cn(C3CC3)c12	1.62% [at 42.5 µM] (inactive)	
CC1(C)CCC[C@]2(C)[C@H]3CC(=O)O[C@]3(C)CC[C@@H]12	-19.7% (inactive)	
CC(O)CC(C)(C)O (stereo not drawn)		inactive
CN/C(=C\[N+](=O)[O-])NCCSCc1csc(CN(C)C)n1		inactive
CCOc1ccccc1C(N)=O		inactive
O=C(N[C@@H](c1ccccc1)[C@@H]1CCCCN1)c1cccc(C(F)(F)F)c1Cl	0.319% (inactive)	
Cc1cc2c(cc1CC(=O)c1sccc1S(=O)(=O)Nc1onc(C)c1Cl)OCO2	-0.764% [at 42.5 µM] (inactive)	
Cc1noc(NS(=O)(=O)c2ccc(N)cc2)c1C		inactive
CCCCCCC(C)Nc1ccc(Nc2ccccc2)cc1 (stereo not drawn)	-18.1% (inactive)	
CCN[C@@H]1C[C@H](N)[C@@H](OC2OC(CN)=CCC2N)[C@H](O)[C@H]1O[C@H]1OC[C@](C)(O)[C@H](NC)[C@H]1O (stereo partly drawn)	3.46% [at 0.349 µM] (inactive)	
CCOC(=O)N1CCC(=C2c3ccc(Cl)cc3CCc3cccnc32)CC1		inactive
CCOC(=O)C1=NN(c2ccc(Cl)cc2Cl)C(C)(C(=O)OCC)C1 (stereo not drawn)	-10.8% (inactive)	
CCC(C)(CCCC(C)C)OC(C)=O (stereo not drawn)	3.64% (inactive)	

Reference: PubChem BioAssay (Tox21)
